The target of test [1] is Tyrosine-protein kinase SYK (Homo sapiens) (UniProt P43405). The following applies: at 10 µM.
Test [2] deals with T1, Mitogen-activated protein kinase kinase kinase 7 (Homo sapiens) (UniProt O43318).
T1 sequence (whole entry): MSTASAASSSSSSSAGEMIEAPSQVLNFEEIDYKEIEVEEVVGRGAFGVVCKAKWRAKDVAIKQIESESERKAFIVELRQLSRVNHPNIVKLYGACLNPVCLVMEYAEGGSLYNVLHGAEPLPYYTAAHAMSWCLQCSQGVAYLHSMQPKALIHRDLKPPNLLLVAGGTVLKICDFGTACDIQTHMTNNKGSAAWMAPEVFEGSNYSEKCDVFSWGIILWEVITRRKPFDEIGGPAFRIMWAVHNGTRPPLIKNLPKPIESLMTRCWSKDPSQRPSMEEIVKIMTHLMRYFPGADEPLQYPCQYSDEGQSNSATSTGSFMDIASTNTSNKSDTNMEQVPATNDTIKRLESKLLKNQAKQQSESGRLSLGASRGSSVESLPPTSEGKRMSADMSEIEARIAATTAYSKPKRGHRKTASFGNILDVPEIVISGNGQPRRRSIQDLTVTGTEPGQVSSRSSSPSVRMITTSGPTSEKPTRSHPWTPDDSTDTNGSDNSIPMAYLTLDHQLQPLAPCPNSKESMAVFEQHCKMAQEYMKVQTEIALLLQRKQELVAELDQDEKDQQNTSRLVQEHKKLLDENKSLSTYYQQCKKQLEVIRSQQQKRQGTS
The settings on record: at 1 µM.

Test [3] concerns the target T1, Mitogen-activated protein kinase kinase kinase 7 (Homo sapiens). The following applies: at 10 µM.
For test [4], the target named is T2, Serine/threonine-protein kinase TAO1 (Homo sapiens) (UniProt Q7L7X3).
T2 sequence (whole entry): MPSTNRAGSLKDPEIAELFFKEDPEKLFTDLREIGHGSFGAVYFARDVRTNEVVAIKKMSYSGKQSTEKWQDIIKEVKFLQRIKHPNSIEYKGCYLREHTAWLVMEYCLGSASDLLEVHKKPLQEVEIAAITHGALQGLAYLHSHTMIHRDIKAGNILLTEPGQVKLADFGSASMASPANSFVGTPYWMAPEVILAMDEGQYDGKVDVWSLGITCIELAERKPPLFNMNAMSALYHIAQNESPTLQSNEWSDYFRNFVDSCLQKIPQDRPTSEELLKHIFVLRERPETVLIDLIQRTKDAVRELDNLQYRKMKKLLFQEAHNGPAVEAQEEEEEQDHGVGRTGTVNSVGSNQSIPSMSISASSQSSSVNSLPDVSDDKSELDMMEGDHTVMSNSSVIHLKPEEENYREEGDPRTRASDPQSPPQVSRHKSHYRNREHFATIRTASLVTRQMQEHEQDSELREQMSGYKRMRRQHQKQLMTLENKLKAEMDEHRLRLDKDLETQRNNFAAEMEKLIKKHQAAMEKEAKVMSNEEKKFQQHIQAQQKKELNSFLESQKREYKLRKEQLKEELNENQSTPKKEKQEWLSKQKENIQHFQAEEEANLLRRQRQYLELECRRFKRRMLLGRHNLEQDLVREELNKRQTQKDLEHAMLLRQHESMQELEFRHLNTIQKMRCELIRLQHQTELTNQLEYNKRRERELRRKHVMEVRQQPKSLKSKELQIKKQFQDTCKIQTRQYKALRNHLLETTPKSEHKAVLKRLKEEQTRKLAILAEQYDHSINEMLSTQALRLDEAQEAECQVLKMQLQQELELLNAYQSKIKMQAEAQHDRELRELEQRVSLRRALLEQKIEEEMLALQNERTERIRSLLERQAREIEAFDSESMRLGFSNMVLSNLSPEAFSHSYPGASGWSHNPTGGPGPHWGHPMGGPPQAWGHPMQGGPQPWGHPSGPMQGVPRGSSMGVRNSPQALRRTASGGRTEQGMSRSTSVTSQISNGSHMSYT
The settings on record: at 1 µM.

The target in test [5] is T2, Serine/threonine-protein kinase TAO1 (Homo sapiens). The following applies: at 10 µM.
Test [6] addresses T3, Serine/threonine-protein kinase TAO2 (Homo sapiens) (UniProt Q9UL54).
T3 sequence (whole entry): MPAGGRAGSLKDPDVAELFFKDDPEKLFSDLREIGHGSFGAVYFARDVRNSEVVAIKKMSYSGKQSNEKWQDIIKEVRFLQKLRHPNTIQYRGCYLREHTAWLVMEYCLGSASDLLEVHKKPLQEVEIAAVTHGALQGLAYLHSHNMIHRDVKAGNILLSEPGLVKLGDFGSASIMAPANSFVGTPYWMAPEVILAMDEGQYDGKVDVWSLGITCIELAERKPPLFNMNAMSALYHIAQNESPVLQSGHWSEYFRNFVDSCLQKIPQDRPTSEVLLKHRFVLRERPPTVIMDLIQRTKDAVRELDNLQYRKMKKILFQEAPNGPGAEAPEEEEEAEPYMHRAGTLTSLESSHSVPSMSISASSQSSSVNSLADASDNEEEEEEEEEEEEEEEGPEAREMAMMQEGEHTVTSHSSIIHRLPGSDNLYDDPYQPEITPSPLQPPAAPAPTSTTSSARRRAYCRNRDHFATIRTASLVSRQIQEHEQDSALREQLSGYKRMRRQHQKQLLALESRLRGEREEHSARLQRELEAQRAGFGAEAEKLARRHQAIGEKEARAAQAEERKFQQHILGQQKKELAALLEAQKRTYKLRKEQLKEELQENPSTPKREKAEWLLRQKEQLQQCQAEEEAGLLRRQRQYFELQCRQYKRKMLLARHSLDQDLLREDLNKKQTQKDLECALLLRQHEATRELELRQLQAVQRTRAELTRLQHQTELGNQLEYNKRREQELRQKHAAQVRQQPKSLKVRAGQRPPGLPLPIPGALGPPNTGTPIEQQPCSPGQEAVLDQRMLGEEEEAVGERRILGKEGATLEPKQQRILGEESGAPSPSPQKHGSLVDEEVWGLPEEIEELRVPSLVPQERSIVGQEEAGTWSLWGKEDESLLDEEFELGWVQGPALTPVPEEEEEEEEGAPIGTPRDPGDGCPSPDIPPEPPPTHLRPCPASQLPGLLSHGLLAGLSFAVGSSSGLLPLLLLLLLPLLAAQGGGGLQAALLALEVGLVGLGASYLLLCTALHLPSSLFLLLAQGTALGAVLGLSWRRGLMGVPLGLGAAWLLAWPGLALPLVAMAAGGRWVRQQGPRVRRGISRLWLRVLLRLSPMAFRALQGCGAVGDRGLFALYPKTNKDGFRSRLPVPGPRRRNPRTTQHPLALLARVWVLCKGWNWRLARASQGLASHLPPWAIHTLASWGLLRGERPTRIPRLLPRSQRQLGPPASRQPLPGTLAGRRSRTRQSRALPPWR
The settings on record: at 1 µM.

The target in test [7] is T3, Serine/threonine-protein kinase TAO2 (Homo sapiens). The settings on record: at 10 µM.
For test [8], the target named is T4, Serine/threonine-protein kinase TAO3 (Homo sapiens) (UniProt Q9H2K8).
T4 sequence (whole entry): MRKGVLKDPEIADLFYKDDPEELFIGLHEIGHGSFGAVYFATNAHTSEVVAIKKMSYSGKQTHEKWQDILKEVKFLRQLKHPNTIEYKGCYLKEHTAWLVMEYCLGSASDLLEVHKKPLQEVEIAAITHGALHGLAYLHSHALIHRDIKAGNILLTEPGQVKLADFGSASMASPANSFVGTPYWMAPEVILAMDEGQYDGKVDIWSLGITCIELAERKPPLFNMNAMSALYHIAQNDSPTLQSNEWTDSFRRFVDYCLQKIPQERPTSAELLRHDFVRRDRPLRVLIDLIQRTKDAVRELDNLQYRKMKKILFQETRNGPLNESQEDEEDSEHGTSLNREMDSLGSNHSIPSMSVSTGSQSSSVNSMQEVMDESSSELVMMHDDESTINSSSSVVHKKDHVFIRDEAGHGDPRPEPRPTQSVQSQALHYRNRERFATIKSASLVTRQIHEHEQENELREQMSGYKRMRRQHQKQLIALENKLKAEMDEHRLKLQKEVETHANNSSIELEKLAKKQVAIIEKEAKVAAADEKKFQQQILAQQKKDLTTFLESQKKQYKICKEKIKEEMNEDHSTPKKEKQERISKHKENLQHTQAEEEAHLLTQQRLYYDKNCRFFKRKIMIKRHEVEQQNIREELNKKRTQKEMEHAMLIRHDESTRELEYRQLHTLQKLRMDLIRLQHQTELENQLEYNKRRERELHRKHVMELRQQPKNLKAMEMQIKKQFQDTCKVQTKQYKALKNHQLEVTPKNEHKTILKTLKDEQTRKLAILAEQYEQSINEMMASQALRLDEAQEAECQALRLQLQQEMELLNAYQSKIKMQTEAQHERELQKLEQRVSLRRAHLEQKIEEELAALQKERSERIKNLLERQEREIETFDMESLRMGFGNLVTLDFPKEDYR
The following applies: at 1 µM.

The target of test [9] is T4, Serine/threonine-protein kinase TAO3 (Homo sapiens). The settings on record: at 10 µM.
The target in test [10] is T5, Serine/threonine-protein kinase TBK1 (Homo sapiens) (UniProt Q9UHD2).
T5 sequence (whole entry): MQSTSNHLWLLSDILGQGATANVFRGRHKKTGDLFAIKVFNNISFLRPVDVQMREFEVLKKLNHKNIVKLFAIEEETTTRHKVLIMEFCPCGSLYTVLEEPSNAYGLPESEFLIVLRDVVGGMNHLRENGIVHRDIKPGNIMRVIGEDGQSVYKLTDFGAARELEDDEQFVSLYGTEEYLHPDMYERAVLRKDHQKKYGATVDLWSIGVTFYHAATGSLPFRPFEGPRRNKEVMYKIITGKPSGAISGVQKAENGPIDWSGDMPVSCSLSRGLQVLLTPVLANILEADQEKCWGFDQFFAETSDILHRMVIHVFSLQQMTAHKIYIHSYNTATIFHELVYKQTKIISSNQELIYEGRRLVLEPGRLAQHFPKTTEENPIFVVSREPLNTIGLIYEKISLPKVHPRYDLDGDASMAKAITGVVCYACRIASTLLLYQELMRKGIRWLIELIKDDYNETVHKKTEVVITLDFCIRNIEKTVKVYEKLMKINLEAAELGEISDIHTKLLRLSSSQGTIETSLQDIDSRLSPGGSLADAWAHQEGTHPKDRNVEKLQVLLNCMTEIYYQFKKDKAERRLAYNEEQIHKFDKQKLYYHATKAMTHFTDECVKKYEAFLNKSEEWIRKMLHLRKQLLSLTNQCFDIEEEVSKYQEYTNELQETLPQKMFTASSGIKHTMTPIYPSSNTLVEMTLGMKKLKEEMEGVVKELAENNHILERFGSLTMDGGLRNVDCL
The following applies: at 1 µM.

Molecules are shown by their SMILES.

`CC(C)c1nn(-c2c(Cl)cccc2Cl)c2nc(Cc3ccc(OCCO)cc3)[nH]c(=O)c12`: the residual activity in test [1] came to 96%; in test [2] it was 97%; in [3], 63%; in test [4], 61%; in test [5], 13%; in [6], 84%. The residual activity in test [7] was 22%; in [8] it was 55%; in test [9], 9%; in [10] it was 82%.
